PubChem BioAssay
“And” between values parts separate entries of the source, which are not always exact repeats. Identical values can stand only once. The source made the active and inactive calls.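 Rule for the calls: active = compounds whose cell count with miR-34 switched on is under 0.7 times the count with it off; inactive = the rest.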

Assay: viability loss with induced miR-34 in A549 – imaging, A549 dox-inducible miR-34, nuclei and caspase counts, primary screen (AID 1347080); note: test concentration not given here
Details: A549 miR-34 inducible, Hoechst nuclei count, 48 h; stronger effect = lower value; cell number ratio, induced over uninduced

Row | SMILES | fold change
1 | Nc1nc(N)c(N=O)c(OCC2CCCCC2)n1 | 0.992 (inactive) and 0.824 (inactive)
2 | CC(C)(C)c1nc(-c2cccc(NS(=O)(=O)c3c(F)cccc3F)c2F)c(-c2ccnc(N)n2)s1 | 1 (inactive)
3 | CCOc1cc(N2CCC(O)CC2)ccc1Nc1ncc2c(n1)N(C)c1ccccc1C(=O)N2C | 0.886 (inactive)
4 | Cc1ccc(-n2[nH]c(C)c(N=Nc3cccc(-c4cccc(C(=O)O)c4)c3O)c2=O)cc1C | 0.913 (inactive)
5 | CCc1nc(-c2cccc(C)c2)c(-c2ccnc(NC(=O)c3ccccc3)c2)s1 | 0.974 (inactive)
6 | Nc1ncnc2c1c(-c1cccc(OCc3ccccc3)c1)cn2C1CC(CN2CCC2)C1 (stereo not drawn) | 1.02 (inactive)
7 | NC[C@@H]1O[C@H](O[C@H]2[C@@H](O)[C@H](O[C@@H]3[C@@H](O)[C@H](N)C[C@H](N)[C@H]3O[C@H]3O[C@H](CN)[C@@H](O)[C@H](O)[C@H]3N)O[C@@H]2CO)[C@H](N)[C@@H](O)[C@@H]1O | 0.891 (inactive) and 0.964 (inactive)
8 | COc1ccc(-c2c(-c3ccc(O)cc3O)n[nH]c2C)cc1 | 0.931 (inactive)
9 | O=C(Nc1nc2ccccc2n1CCN1CCOCC1)c1cccc([N+](=O)[O-])c1 | 0.827 (inactive)

Same assay, conditions: A549 miR-34 inducible, Hoechst nuclei count, 48 h; measured here: relative caspase fold change +Dox/-Dox

Row | SMILES | fold change
10 | Nc1nc(N)c(N=O)c(OCC2CCCCC2)n1 | 0.923 and 0.352
11 | CC(C)(C)c1nc(-c2cccc(NS(=O)(=O)c3c(F)cccc3F)c2F)c(-c2ccnc(N)n2)s1 | 0.762
12 | CCOc1cc(N2CCC(O)CC2)ccc1Nc1ncc2c(n1)N(C)c1ccccc1C(=O)N2C | 0.548
13 | Cc1ccc(-n2[nH]c(C)c(N=Nc3cccc(-c4cccc(C(=O)O)c4)c3O)c2=O)cc1C | 1.1
14 | CCc1nc(-c2cccc(C)c2)c(-c2ccnc(NC(=O)c3ccccc3)c2)s1 | 0.928
15 | Nc1ncnc2c1c(-c1cccc(OCc3ccccc3)c1)cn2C1CC(CN2CCC2)C1 (stereo not drawn) | 0.834
16 | NC[C@@H]1O[C@H](O[C@H]2[C@@H](O)[C@H](O[C@@H]3[C@@H](O)[C@H](N)C[C@H](N)[C@H]3O[C@H]3O[C@H](CN)[C@@H](O)[C@H](O)[C@H]3N)O[C@@H]2CO)[C@H](N)[C@@H](O)[C@@H]1O | 0.356 and 1.26
17 | COc1ccc(-c2c(-c3ccc(O)cc3O)n[nH]c2C)cc1 | 0.724
18 | O=C(Nc1nc2ccccc2n1CCN1CCOCC1)c1cccc([N+](=O)[O-])c1 | 1.35
